An excerpt weighted towards active compounds, which were near 4% of everything screened.
Statin myotox sup: suppression of simvastatin myotoxicity; C2C12 myotubes + simvastatin, ATP luminescence, 48 h; scaled: DMSO 0, geranylgeraniol control 100; rescue of ATP level, % at 7.49 µM; actives 0.78% (n = 330,000); AID 602340;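 active = mean ATP rescue above about 67%, or every replicate alone reaching that limit, limit read from the data, passing the limit was not always enough; inconclusive = no clear call, values can overlap the other calls; inactive = mean under the limit and some replicate under it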;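 also: myotubes were challenged with 10 µM simvastatin during compound exposure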
MITF TRPM1 inh: inhibitors of MITF-driven TRPM1 promoter in melanoma cells. SK-MEL-5 TRPM1 promoter luciferase, 24 h. inhibition, % at 12.5 µM. actives 0.83% (n = 330,000). AID 488899;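 active = mean inhibition across replicates of 60% or more, whatever share of single replicates reaches that level; inconclusive = some that reach 60%, reason not given; inactive = mean inhibition across replicates below 60%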
EBV LMP1 NFkB: inhibitors of Epstein-Barr LMP1-induced NF-kappaB reporter; LMP1-induced NF-kappaB luciferase reporter cells, luminescence; inhibition, % at 12.5 µM; actives 0.69% (n = 350,000); AID 504558; in the data active = inhibition above about 41%; inconclusive = no clear call, values can overlap the other calls;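 also: 0% = neutral control wells and 100% = reference inhibitor control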
MITF TRPM1 HTS: activators of MITF-driven TRPM1 promoter activity in SK-MEL-5 cells; SK-MEL-5 TRPM1-promoter luciferase, 24 h; % of positive control, neutral wells = 0; activation, % at 12.5 µM; actives 0.75% (n = 300,000); AID 588334;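 active = mean activation of at least 80% with every replicate also reaching 80%; inconclusive = mean reaches 80% but some replicate falls short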;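 also: 0% = neutral control wells and 100% = parthenolide positive control wells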
Wnt act: activates Wnt/beta-catenin signaling in a reporter cell assay. actives 1.2% (n = 300,000). activation, % at 9.35 µM. activator, plate reader. AID 743398; in the data active = activation above about 30%, passing the limit was not always enough; inconclusive = no clear call, values can overlap the other calls;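 also: 0% = neutral control wells and 100% = positive control wells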
esBAF inh: SWI/SNF esBAF complex inhibition; mouse ES cells, Bmi1-luciferase knock-in reporter, 24 h; 100% = twice the neutral-well signal; reporter increase, % at 12.5 µM; actives 2% (n = 350,000); in the data active = activation above about 40%; inconclusive = no clear call, values can overlap the other calls;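 also: 0% = median of the plate's neutral control wells and 100% = double that signal; a rise in the Bmi1 reporter signal indicates esBAF inhibition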
The depositor's hits bear a star; ? = inconclusive; . = not tested or not shown.

SMILES	Statin myotox sup	MITF TRPM1 inh	EBV LMP1 NFkB	MITF TRPM1 HTS	Wnt act	esBAF inh
CCC(CC)c1nnc(NC(=O)c2ccc3ccccc3n2)s1	-21	-12	-51	11	.	53*
O=C(Cc1c[nH]c2ccccc12)Nc1nccs1	11	1	-5	-5	-1	13
COc1ccc(OCC(=O)N2CCc3ccccc32)c([N+](=O)[O-])c1	-1	.	-21	.	-1	54*
O=C(Nc1cccc(Cl)c1)NC1CC2CCC1C2 (configuration not stated)	-2	-17	-3	19	9	50*
CC(C)(C)c1ccc(-c2cc(N)n[nH]2)cc1	6	95*	13	-92	3	-57
Cc1cc(C(=O)CN2C(=O)c3cccc(N)c3C2=O)c(C)n1Cc1cccs1	.	-101	-35	106*	20	43*
Cn1c(CSc2ncn[nH]2)nc2ccccc21	98*	12	-12	-8	.	13
COc1ccc(C(c2sc3nc(C)nn3c2O)N2CCc3ccccc3C2)cc1 (configuration not stated)	7	.	-2	.	-2	-1
CN1C[C@@H]2[C@@H]3C(=O)N(Cc4ccccc4)C(=O)[C@@H]3[C@](C)(C1=O)N2C(=O)c1ccc(C(F)(F)F)cc1	6	12	3	-9	-3	7
CN(C)CCNc1ccc2ncn3c4ccc(O)cc4c(=O)c1c23	.	83*	35	-82	3	.
Cc1cccc(C(=O)Nc2ccc(C(=O)N/N=C/c3ccc4c(c3)OCO4)cc2)c1	9	8	-3	-10	-2	1
O=C(CSc1nnc(NC(=O)c2ccccc2Cl)s1)NC1CC1	.	-34	-5	35	9	.
CCN1C(=O)/C(=C/C=C2/Sc3ccccc3N2CCO)SC1=S	-2	10	-24	-13	32*	-8
COc1ccc(C(=O)Nc2ccc(O)c3ccccc23)cc1OC	.	14	-7	.	3	.
COC1CCCN(C(=O)c2ccc3oc(Cc4ccc(Cl)cc4)nc3c2)C1 (configuration not stated)	2	-2	6	1	0	-1
O=C(Nc1ccc(-c2ccc(N3CCCCC3)nn2)cc1)c1ccco1	-35	-110	1	99*	22	60*
O=c1oc2ccccc2c(O)c1CN1CCCCC1	2	8	1	.	.	-6
CC(Sc1ncnc2sc(-c3ccccc3)cc12)C(=O)N1CCNC1=O (configuration not stated)	2	-40	10	38	8	4
CC(C)(C)n1nnnc1C(c1ccccc1)N1CCN(c2ccccn2)CC1 (configuration not stated)	.	.	.	.	-1	.
COc1cccc(N=C(N)N=C(N)N)c1	0	-7	-2	4	-2	-2
COc1ccc2cc(C(=O)N3CCc4ccccc43)[nH]c2c1	5	-31	-59	39	46*	31
CCOc1ccc(-c2nc(CSCC(=O)NCCN3CCOCC3)c(C)o2)cc1	102*	1	2	2	.	-88
CCCCCOc1ccc(/C(C)=N/NC2=NCCN2)cc1	-1	-11	0	.	-3	-3
CC(C)(C)c1nnc(NC(=O)c2ccc3c(c2)OCO3)s1	.	-113	-23	121*	?	.
O=C(CSc1nnc(-c2ccncc2)n1Cc1ccco1)Nc1nc(-c2ccccc2)cs1	98*	29	0	-27	2	3
SMILES	Statin myotox sup	MITF TRPM1 inh	EBV LMP1 NFkB	MITF TRPM1 HTS	Wnt act	esBAF inh
COc1ccc(NC(=O)N(C)C[C@H]2Oc3cc(-c4cccc(C(=O)N(C)C)c4)ccc3S(=O)(=O)N([C@H](C)CO)C[C@@H]2C)cc1	1	.	.	.	.	-1
COc1ccc(NC(=O)CSc2ccccn2)cc1	18	-36	-4	.	36*	29
Cc1nc(-c2ccccn2)nc(SCC(=O)c2ccc(F)cc2)c1Cl	0	-8	-14	.	8	5
CC(=O)Nc1ccc2c(c1)Cc1ccc(Cl)cc1-2	1	-47	-26	46	13	46*
O=C(CNc1ccccc1)N/N=C/c1ccc2c(c1)OCO2	1	-8	-1	4	14	11
NC(=O)N/N=C/c1sc(N2CCCCC2)nc1-c1cccs1	-8	-24	-14	33	12	24
COc1cc(/C=C2\SC(=O)N(CCN)C2=O)ccc1OS(=O)(=O)c1cc(C)ccc1C	.	-2	-3	0	39*	.
CCCCC[n+]1cccc2c3ccccc3ccc21	.	15	2	-11	-3	.
CC12CCC(C(=O)NCCCN3CCOCC3)(OC1=O)C2(C)C (configuration not stated)	1	8	-4	-6	-2	-14
COc1cc(/C=C/C(=O)c2ccc(NS(=O)(=O)c3ccc(C)cc3)cc2)cc(OC)c1O	.	67*	3	-66	-4	.
O=C1CCC(C(=O)N2CCCCCC2)CN1CCc1ccc(Cl)cc1 (configuration not stated)	2	0	69*	6	3	0
Cc1c(C2(O)C(=O)Nc3ccc(F)cc32)c(=O)n(-c2ccccc2)n1C (configuration not stated)	-1	-1	0	0	1	-8
O=C(COc1cccc(C(F)(F)F)c1)NNC(=O)c1ccc(=O)[nH]c1	0	-4	72*	4	0	-7
Cc1ccc(-c2nnc(-c3ccccc3)o2)cc1Br	.	-35	-33	34	35*	.
CCc1nnc(NC(=O)c2oc3ccc(Br)cc3c2C)s1	.	-47	-9	44	9	.
COc1cc(SC)ccc1C(=O)Nc1ncc(Cl)cc1Cl	.	-13	2	16	70*	.
Cc1ccnc(SCCn2c(N3CCN(C)CC3)nc3c2c(=O)n(C)c(=O)n3C)n1	-6	7	0	.	0	1
N#C/C(=C1/CCCCCN1)c1nnc2n1CCCCC2	.	7	-1	-3	-2	.
CCO[C@H]1OC(C(=O)NC2CC2)=C[C@@H](c2csc3ccccc23)[C@@H]1CCCO	-10	11	-16	-11	23	0
CC[C@]1(c2ccccc2OC)ON(c2ccccc2C(F)(F)F)C1=O	.	.	.	.	1	.
O=C(NCCOc1ccccc1)c1cc2ccccc2o1	.	-98	-20	102*	15	13
Cc1cc(S(=O)(=O)N2CCOCC2)ccc1OCC(=O)N1CCCCC1	3	-5	4	7	4	0
Cc1ccc(C(=O)OCc2cc(=O)n3c(C)csc3n2)s1	18	-50	-2	54	3	-1
Cc1cc(C(=O)Nc2cccc(C(=O)O)c2)c(C)o1	-24	7	-6	-6	.	-7
